# PubChem BioAssay (NCATS)
# “And” between values parts separate entries of the source, which are not always exact repeats. Identical values can stand only once. Records with an inconclusive call do not appear. Some compounds were tested as several samples or in several runs, with calls that do not always agree. The source made the active and inactive calls. Calls follow the shape of the dose curve; as a rule, active = well fitted curve in the direction sought with a large enough effect; inconclusive = small, poorly fitted or top-dose-only effect, or another doubt; inactive = no such curve, though single readings can be large; an effect the other way counts as inactive or inconclusive.
# Legend:
# [1] = Viability qHTS for spleen associated tyrosine kinase inhibitor (SYKi) naive MV4-11 cells (AID 1963823); also: nearly all actives have a fitted effect of over 40% in size
# Outline: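 qHTS, SYK inhibitor-naive MV4-11; 500 cells/well; 72 hr compound exposure, 37 C; CellTiter-Glo added, 10 min RT; luminescence read.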
# [2] = Viability qHTS for spleen associated tyrosine kinase inhibitor (SYKi) drug resistant MV4-11 cells (AID 1963824); also: nearly all actives have a fitted effect of over 35% in size
# Outline: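 SYK inhibitor-resistant MV4-11 AML cells, 500 per well, added to predispensed compounds and incubated 72 hr at 37 C, 5% CO2. Viability measured by CellTiter-Glo luminescence after 10 min at room temperature.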
# [3] = Quantitative highthroughput screen to assess conditional lethalithy of NOMO1 cells grown in RPMI1640 with untreated serum (RPMI+s) (AID 1963876); also: nearly all actives have a fitted effect of over 35% in size;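 as to Viability: 100% = DMSO wells and 0% = empty wells without cells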
# Outline: (§1)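 Each medium arm—HPLM with 10% dialyzed FBS, or RPMI1640 with 5 mM glucose and 10% untreated or dialyzed FBS—was screened against an 11-point, 3-fold compound titration for 48 h at 37 °C, with CellTiter-Glo luminescence as endpoint.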
# [4] = Quantitative highthroughput screen to assess conditional lethalithy of NOMO1 cells grown in Human Plasma-Like Medium with dialyzed fetal bovine serum (HPLM+ds) (AID 1963878); also: nearly all actives have a fitted effect of over 35% in size;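 as to Viability: 100% = DMSO wells and 0% = empty wells on each plate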
# Outline: as §1
# [5] = Quantitative highthroughput screen to assess conditional lethalithy of SEM cells grown in Human Plasma-Like Medium with dialyzed fetal bovine serum (HPLM+ds) (AID 1963882); also: nearly all actives have a fitted effect of over 35% in size; as to Viability: series mostly up to about 46 µM
# Outline: as §1
# [6] = Quantitative highthroughput screen to assess conditional lethalithy of SEM cells grown in RPMI1640 with unreated serum (RPMI+s) (AID 1963883); also: nearly all actives have a fitted effect of over 35% in size;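 as to Viability: 100% = DMSO wells and 0% = empty wells without cells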
# Outline: as §1
# [7] = Quantitative highthroughput screen to assess conditional lethalithy of SEM cells grown in RPMI1640 with dialyzed fetal bovine serum (RPMI+ds) (AID 1963884); also: nearly all actives have a fitted effect of over 35% in size;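 as to Viability: series mostly up to about 46 µM; 100% = DMSO control wells and 0% = empty wells without cells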
# Outline: as §1
# [8] = Cellular viability qHTS for adrenocortical cancer (ACC) cell line SW-13 (AID 1963989); conditions: SW-13 ACC cells viability, CellTiter-Glo, 48 h; activity (max response): stronger effect = lower value; also: nearly all actives have a fitted effect of over 65% in size;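 as to activity (max response): cells grown in serum-free medium with ITS supplement; % is scaled to controls: 0 for no effect and ±100 for the full control effect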
# Outline: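 IC50 and maximal-response values come from four-parameter logistic fits of titration data. SW-13 cells in serum-free medium received compounds (up to 46 uM final) for 48 h before CellTiter-Glo luminescence.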
# [9] = Quantitative highthroughput screen to assess conditional lethalithy of P12 Ichikawa cells grown in Human Plasma-Like Medium with dialyzed fetal bovine serum (HPLM+ds) (AID 1963879); conditions: Potency: viability; also: nearly all actives have a fitted effect of over 35% in size; as to Viability: series mostly up to about 46 µM
# Outline: as §1
# [10] = Quantitative highthroughput screen to assess conditional lethalithy of P12 Ichikawa cells grown in RPMI1640 with dialyzed fetal bovine serum (RPMI+ds) (AID 1963880); conditions: Potency: P12-Ichikawa viability; also: nearly all actives have a fitted effect of over 35% in size;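 as to Viability: 100% = DMSO wells and 0% = empty wells on each plate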
# Outline: as §1
# [11] = Quantitative highthroughput screen to assess conditional lethalithy of P12 Ichikawa cells grown in RPMI1640 with untreated serum (RPMI+s) (AID 1963881); conditions: Potency: viability; also: nearly all actives have a fitted effect of over 35% in size;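 as to Viability: series mostly up to about 46 µM; 100% = DMSO wells and 0% = empty wells without cells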
# Outline: as §1
# [12] = Cellular viability qHTS for adrenocortical cancer (ACC) cell line NCI-H295R (AID 1963990); also: nearly all actives have a fitted effect of over 60% in size
# Outline: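 Adrenocortical carcinoma cells, suspended at 300 000 cells/mL in serum-free DMEM plus ITS, rested overnight before pin transfer of compound. After two days' incubation, ATP-dependent luminescence was recorded and curve-fitted.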
# Potency is read from the fitted curve at half-maximal effect.
SMILES,Potency [1],Potency [2],Potency [3],Potency [4],Potency [5],Potency [6],Potency [7],Potency [8],Potency [9],Potency [10],Potency [11],Potency [12],activity (max response) [8]
CN(C)C1CCN(C(=O)c2ccc(NC(=O)Nc3nc(N4CCOCC4)nc(N4CCOCC4)n3)cc2)CC1,25.2 nM (active) and 37.2 nM (active),35.5 nM (active) and 59 nM (active),0.662 µM (active),0.0235 µM (active),0.0743 µM (active),0.166 µM (active),0.296 µM (active),0.316 µM (active),–,–,–,–,–
CCOc1cc(N2CCC(O)CC2)ccc1Nc1ncc2c(n1)N(C)c1ccccc1C(=O)N2C,1.86 µM (active),1.03 µM (active),0.332 µM (active),–,20.9 µM (active),16.6 µM (active),16.6 µM (active),15.8 µM (active),2.09 µM (active),3.32 µM (active),2.35 µM (active),10 µM (active),–
FC(F)(F)c1ccc(Nc2nc3ccc(Oc4ccnc(-c5ncc(C(F)(F)F)[nH]5)c4)cc3[nH]2)cc1,1.64 µM (active),4.17 µM (active),inactive,inactive,18.7 µM (active),–,16.6 µM (active),–,–,–,–,–,–
COc1cc(N2CCC(N(C)C)CC2)ccc1Nc1ncc(Cl)c(Nc2ccccc2P(C)(C)=O)n1,0.0661 µM (active),116 nM (active) and 148 nM (active),2.63 µM (active),1.05 µM (active),0.467 µM (active),–,0.524 µM (active),–,0.933 µM (active),–,2.09 µM (active),8.91 µM (active),–
CCc1c2c(nc3ccc(OC(=O)N4CCC(N5CCCCC5)CC4)cc13)-c1cc3c(c(=O)n1C2)COC(=O)[C@]3(O)CC,2.99 µM (active) and 263 nM (active),2.66 µM (active) and 296 nM (active),2.96 µM (active),–,2.35 µM (active),1.87 µM (active),1.48 µM (active),3.66 µM (active) and 3.55 µM (active),1.18 µM (active),1.18 µM (active),0.833 µM (active),–,–
C[C@@]1(c2cc(-c3cncnc3)c(F)cc2F)CCSC(N)=N1,inactive,23.5 µM (active),1.66 µM (active),3.72 µM (active),–,7.43 µM (active),16.6 µM (active),–,10.5 µM (active),16.6 µM (active),11.8 µM (active),inactive,–
O=C(CCCCCCC(=O)Nc1ccc([C@H]2O[C@@H](CSc3nc(-c4ccccc4)c(-c4ccccc4)o3)C[C@@H](c3ccc(CO)cc3)O2)cc1)NO,16.4 µM (active),18.4 µM (active),9.35 µM (active),8.33 µM (active),7.43 µM (active),–,6.62 µM (active),–,4.69 µM (active),3.32 µM (active),–,–,-9.54% (inactive)
O=c1c(O)c(-c2ccc(O)c(O)c2)oc2cc(O)ccc12,13.2 µM (active),5.8 µM (active) and 9.34 µM (active),inactive,inactive,–,–,23.5 µM (active),–,–,–,–,inactive,0.454% (inactive)
CCCCCCCCCC(=O)N[C@@H](Cc1c[nH]c2ccccc12)C(=O)N[C@H](CC(N)=O)C(=O)N[C@@H](CC(=O)O)C(=O)N[C@@H]1C(=O)NCC(=O)N[C@@H](CCCN)C(=O)N[C@@H](CC(=O)O)C(=O)N[C@H](C)C(=O)N[C@@H](CC(=O)O)C(=O)NCC(=O)N[C@H](CO)C(=O)N[C@@H]([C@@H](C)CC(=O)O)C(=O)N[C@@H](CC(=O)c2ccccc2N)C(=O)O[C@@H]1C,inactive,68.5 nM (active) and inactive,inactive,inactive,inactive,inactive,inactive,–,–,inactive,–,inactive,12.9% (inactive)
CC[C@@H](C)[C@H](NC(=O)[C@H](CC1CCCCC1)NC(=O)c1ccno1)C(=O)N1CCC2(CCc3ccccc32)CC1,13 µM (active),18.4 µM (active),inactive,inactive,–,–,–,–,inactive,inactive,inactive,inactive,–
Cc1ccc(NC(=O)c2ccc(CN3CCN(C)CC3)cc2)cc1Nc1nc(-c2cccnc2)cs1,11.6 µM (active) and 14.8 µM (active),13 µM (active) and 13.2 µM (active),inactive,0.372 µM (active),–,–,–,–,–,–,–,22.4 µM (active),–
C[C@@H](NCc1cc2ccccc2[nH]1)c1cccc2ccccc12,6.61 µM (active),7.42 µM (active),inactive,inactive,–,–,–,25.1 µM (active),inactive,inactive,inactive,–,–
CN1CC(=O)NC1=NC(=O)Nc1cccc(Cl)c1,inactive,inactive,inactive,inactive,–,inactive,inactive,–,inactive,inactive,inactive,inactive,-5.87% (inactive)
CCC(C)n1ncn(-c2ccc(N3CCN(c4ccc(OC[C@H]5CO[C@](Cn6cncn6)(c6ccc(Cl)cc6Cl)O5)cc4)CC3)cc2)c1=O (stereo not given in full),2.88 µM (active),1.59 µM (active),inactive,inactive,–,inactive,–,–,inactive,inactive,inactive,inactive,-10.2% (inactive) and 8.84% (inactive)
O=c1cc(N2CCOCC2)oc2c(-c3ccccc3)cccc12,5.9 µM (active),inactive and 9.34 µM (active),inactive,inactive,–,inactive,–,–,inactive,inactive,inactive,inactive,–
Cc1cnc(Nc2ccc(OCCN3CCCC3)cc2)nc1Nc1cccc(S(=O)(=O)NC(C)(C)C)c1,146 nM (active) and 186 nM (active),366 nM (active) and 417 nM (active),inactive,inactive,10.5 µM (active),inactive,–,12.6 µM (active),inactive,inactive,inactive,10 µM (active),–
NC(CO)(CO)CCc1ccc(Sc2cccc(OCc3ccccc3)c2)cc1Cl,7.42 µM (active),3.72 µM (active),13.2 µM (active),7.43 µM (active),–,–,–,–,7.43 µM (active),14.8 µM (active),10.5 µM (active),3.98 µM (active),–
CCc1cc(-c2n[nH]c(C)c2-c2ccc3c(c2)OCCO3)c(O)cc1O,2.35 µM (active),4.17 µM (active),9.35 µM (active),11.8 µM (active),–,–,–,14.1 µM (active),–,–,–,15.8 µM (active),–
CN(C)CCC=C1c2ccccc2C=Cc2ccccc21,18.6 µM (active),14.8 µM (active),20.9 µM (active),18.7 µM (active),–,inactive,inactive,–,–,inactive,–,–,–
O=C(Nc1cccnc1)N1CCC(Cc2cccc(Oc3ccc(C(F)(F)F)cn3)c2)CC1,3.66 µM (active) and 4.17 µM (active),4.61 µM (active) and 3.72 µM (active),10.5 µM (active),8.33 µM (active),–,2.96 µM (active),–,15.8 µM (active),8.33 µM (active),4.18 µM (active),3.72 µM (active),17.8 µM (active),–
O=C(Nc1cc(C(F)(F)F)cc(C(F)(F)F)c1)c1cc(Cl)ccc1O,651 nM (active) and 934 nM (active),517 nM (active) and 662 nM (active),3.32 µM (active),2.96 µM (active),4.18 µM (active),2.96 µM (active),4.18 µM (active),0.355 µM (active),3.72 µM (active),–,–,1.12 µM (active),–
CC(C)(C)c1nc(-c2cccc(NS(=O)(=O)c3c(F)cccc3F)c2F)c(-c2ccnc(N)n2)s1,1.84 µM (active),16.6 µM (active),11.8 µM (active),2.96 µM (active),inactive,2.64 µM (active),inactive,–,inactive,–,2.96 µM (active),–,–
COc1cc([C@@H]2c3cc4c(cc3[C@@H](O[C@@H]3O[C@@H]5CO[C@@H](C)O[C@@H]5[C@H](O)[C@@H]3O)[C@H]3COC(=O)[C@H]23)OCO4)cc(OC)c1O,0.59 µM (active),0.525 µM (active),2.09 µM (active),–,0.526 µM (active),0.132 µM (active),0.166 µM (active),11.2 µM (active),0.935 µM (active),0.833 µM (active),0.662 µM (active),20 µM (active),–
CC(=O)Oc1ccccc1C(=O)O,inactive,inactive,inactive,inactive,inactive,inactive,inactive,–,inactive,–,inactive,inactive,9.69% (inactive) and -6.24% (inactive)
Nc1ccn([C@@H]2O[C@H](CO)[C@@H](O)[C@H]2O)c(=O)n1,inactive,inactive,0.0743 µM (active),0.0166 µM (active),–,–,–,–,–,–,–,inactive,–
COc1cc(Nc2ncc(F)c(Nc3ccc4c(n3)N(COP(=O)(O)O)C(=O)C(C)(C)O4)n2)cc(OC)c1OC,92 nM (active) and 259 nM (active) and 83.3 nM (active),130 nM (active) and 461 nM (active) and 148 nM (active),inactive,inactive,–,–,–,14.1 µM (active),inactive,inactive,inactive,15.8 µM (active),–
CC(C)c1ccc2c(c1)c(SC(C)(C)C)c(CC(C)(C)C(=O)O)n2Cc1ccc(Cl)cc1,16.6 µM (active),10.5 µM (active),inactive,inactive,inactive,inactive,–,–,inactive,–,inactive,inactive,11.6% (inactive)
CC[C@H](C)C(=O)O[C@H]1C[C@@H](C)C=C2C=C[C@H](C)[C@H](CC[C@@H]3C[C@@H](O)CC(=O)O3)[C@H]21,8.33 µM (active),2.66 µM (active) and 3.17 µM (active) and 4.68 µM (active),inactive,14.8 µM (active),inactive,–,–,–,–,–,–,inactive and 17.8 µM (active),-5.87% (inactive)
